# Laboratory results: PubChem BioAssay (NCI)
# About 83,000 compounds went through this panel and 20% of them were active in at least one assay; those are over-represented in the sample as a whole.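 In brief: 96-well plates, 48 h treatment, single concentration, percent growth endpoint.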 Values without a mark were called inactive. Active and inactive are the calls of the source. How the source made its calls: active means growth percent below 10; inactive means the rest.
# What was measured:
# Assay in all cases: NCI-60 one-dose screen, 48 h (100 = growth as untreated, 0 = no growth, -100 = all killed)
# Conditions in all cases: 10 µM unless noted
# [1] = test system: HCT-15 colon
# [2] = test system: HT29 colon
# [3] = test system: SNB-75 CNS
# [4] = test system: SNB-19 CNS
# [5] = test system: PC-3 prostate
# [6] = test system: SK-MEL-5 melanoma
# [7] = test system: UACC-62 melanoma
# [8] = test system: LOX IMVI melanoma
# [9] = test system: SK-MEL-28 melanoma
# [10] = test system: SK-MEL-2 melanoma
# [11] = test system: EKVX NSCLC
# [12] = test system: SN12C renal
# [13] = test system: UO-31 renal
# [14] = test system: TK-10 renal
# [15] = test system: ACHN renal
# [16] = test system: CAKI-1 renal
# [17] = test system: A498 renal
# [18] = test system: CCRF-CEM leukemia
# [19] = test system: U251 CNS
# [20] = test system: MOLT-4 leukemia
SMILES,growth [1],growth [2],growth [3],growth [4],growth [5],growth [6],growth [7],growth [8],growth [9],growth [10],growth [11],growth [12],growth [13],growth [14],growth [15],growth [16],growth [17],growth [18],growth [19],growth [20]
COC1(OC)C2(Cl)CCC1(Cl)C(Cl)=C2Cl,95%,101%,95.6%,105%,100%,102%,101%,94.2%,107%,95.2%,104%,96.8%,94.6%,119%,109%,109%,91%,103%,,
C#Cc1cccc(Nc2nc3cc([N+](=O)[O-])ccc3nc2Nc2ccc(O)cc2)c1,0.208% (active),-80.7% (active),43.8%,23.3%,2.88% (active),47.1%,-15.9% (active),-87.5% (active),21.5%,,23.1%,24.9%,14.6%,3.86% (active),9.93% (active),36.4%,49.4%,6.32% (active),2.57% (active),0.253% (active)
CCc1onc(-c2ccc(OC)cc2)c1-c1ccccc1OCCN(CC)CC,98.2%,60.3%,60.9%,91.3%,75.1%,81%,97.7%,71.9%,100%,,85.2%,91.4%,56.8%,92.2%,92.9%,82.4%,63.3%,75.6%,93.9%,87.2%
Clc1ccc(C2=NN[C@H](c3cn(-c4ccccc4)nc3-c3ccccc3)C2)cc1,70.5%,69.5%,41%,76.9%,36.7%,80.8%,76.5%,49.7%,39%,,35.3%,51.2%,105%,99.2%,53.1%,19.6%,91%,78.3%,49.3%,77.9%
CCN1C(=O)N(CC)C2C1NN=c1s/c(=C\c3ccco3)c(=O)n12 (configuration not stated),19.9%,8.57% (active),-1.06% (active),22.7%,17.7%,12.8%,29.2%,40.4%,58.9%,30%,36.3%,47.5%,60%,57.6%,54.9%,46%,21.5%,10%,,31.7%
COc1ccc(-c2cnnn2-c2nonc2-n2cccc2)cc1,21.4%,8.25% (active),-15.9% (active),37.6%,28.8%,31.9%,24.1%,34.1%,18.4%,,55.6%,43.9%,44.2%,63.7%,48.2%,45.5%,-4.22% (active),14.1%,22.1%,5.61% (active)
COc1ccccc1CNCCCN1C(=O)c2ccc3c4c(ccc(c24)C1=O)C(=O)N(CCCCNCCCN)C3=O,74.6%,-20.1% (active),53.9%,-70.3% (active),43.7%,-97.1% (active),-68.7% (active),-10% (active),-19.4% (active),-46.1% (active),48.1%,-80.2% (active),48.3%,36.7%,28.1%,94.1%,87.9%,2.26% (active),,-21.7% (active)
Cc1nn(-c2cccc(Cl)c2)c(C)c1N=Nc1ccc(Br)cc1,94.4%,74.7%,91.9%,97.9%,80.9%,97.5%,81.7%,101%,92.3%,,,94.4%,86.5%,90.1%,92%,86.7%,83%,97.3%,92.5%,98.9%
Clc1ccc(-c2nc(-c3cccs3)no2)cc1,106%,96%,88.6%,105%,84.4%,87.9%,88.1%,94.7%,112%,103%,85.4%,100%,71.3%,74.6%,101%,99.5%,108%,91.9%,,
N/C(=N\OC(=O)c1ccccc1)C(Cc1ccccc1)C(=O)NOC(=O)c1ccccc1 (configuration not stated),33.2%,85.7%,4.73% (active),56.8%,43%,72.2%,71.2%,-81.2% (active),89.6%,89.7%,59.2%,68.8%,-59.5% (active),78.3%,15.1%,-44.6% (active),59.5%,9.98% (active),,35.2%
COc1ccc(N=C2CSc3nnc(-c4cc(F)c(Cl)cc4Cl)n3N2)cc1,5.01% (active),-66.9% (active),-60.6% (active),0.21% (active),-55% (active),-63.1% (active),20.9%,-42.1% (active),-31.3% (active),,10.8%,7.26% (active),-69.5% (active),-48.1% (active),-26.2% (active),-11.2% (active),,-24.4% (active),-52.2% (active),-4.82% (active)
CCCCCCCCCCCCCCCCCC1=NCCN1CCO,61.7%,61.5%,80.6%,95.5%,63.6%,106%,92%,-47.2% (active),89.4%,,78.2%,86%,48.7%,87.9%,60.7%,55.7%,106%,53.9%,75.6%,30.3%
Oc1ccccc1-c1nnc(COc2ccc(Cl)cc2Cl)o1,27.4%,60.3%,86.6%,53.5%,47.8%,32.3%,25.1%,25.5%,68.9%,,31.1%,52.6%,30.2%,63.7%,43.5%,41.5%,89.9%,15.5%,41.5%,19.5%
Clc1cc2nc(-c3ccccc3)c(-c3ccccc3)nc2cc1Cl,88.7%,88.5%,87.9%,102%,77.3%,89.4%,84.7%,86.2%,101%,,,90.4%,55.7%,123%,93.7%,89.4%,82%,88.2%,95.7%,
Clc1ccccc1CNc1c2ccccc2nc2ccccc12,13.6%,5.54% (active),43.1%,25.8%,17.1%,41.8%,41%,4.83% (active),50.5%,55.6%,25.9%,27.8%,17.5%,42.5%,12.2%,25.2%,-5.85% (active),10.7%,,5.14% (active)
COc1ccc(/C=C/c2nc(NCCCN(C)C)c3ccccc3n2)cc1,86.6%,11.5%,42.8%,100%,,32.3%,104%,-67.1% (active),77.5%,-50.9% (active),64.3%,86.7%,81.9%,89.3%,,87.7%,93.6%,-44.9% (active),-48.4% (active),-46% (active)
